From PubChem
Shown are actives, neighbours in structure and some others; about 2.3% of the full set was active somewhere.
GRP78 ERSR act: qHTS for Inducers of the Endoplasmic Reticulum Stress Response (ERSR) in Human Glioma: qHTS. U87-MG GRP78 promoter luciferase reporter, 16 h. AID 602332, 2012. Potency, µM, for inactives: at the top dose activation, hits mostly activators. hit rate 0.02% among 420,000; further: series mostly up to about 76 µM; % of control where 0% means no effect; nearly all actives have a fitted effect of over 35% in size
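Stably transfected U87-MG glioma cells carrying a GRP78-based luciferase sensor; 16 h compound incubation. Luminescence end-point read 10 min after Bright-Glo addition at room temperature.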
GLS inhibitor: qHTS for Inhibitors of Glutaminase (GLS) | GLS enzymatic activity, qHTS titration | Potency, µM (top dose mostly 45.5 µM), for the others: top-dose activity change, negative = inhibition, most hits filed as inhibitors | hit rate 0.21% among 410,000; further: on the % scale 0 is the no-effect control and ±100 the full control effect
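Read-out is an Amplex red fluorescence increase coupled through glutamate oxidase and HRP, measured before and after 30 min room-temperature incubation. hKGA is in 45 mM KH2PO4 (pH 8.2) with 0.02% Tween-20; glutamine added as 1mM solution.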
GLP1R ag: qHTS of GLP-1 Receptor Agonists; Glucagon-like peptide 1 receptor (Homo sapiens), P43220; HEK293 GLP-1R CRE-luciferase, luminescence, 4-6 h; cells express a hypersensitive GLP-1R form; Potency, µM (doses to about 45.6 µM), for the others: at the top dose activation, most hits filed as activators; hit rate 0.007% among 380,000; further: % of control where 0% means no effect
GLP1R inv ag: qHTS of GLP-1 Receptor Inverse Agonists (Inhibition Mode) | Potency, µM (top dose mostly 38.3 µM), for the others: at the top dose activity change, negative = inhibition, most hits filed as inhibitors | HEK293 GLP-1R CRE-luciferase, luminescence, 24 h; GLP-1R form is constitutively active | hit rate 1.6% among 410,000; further: on the % scale 0 is the no-effect control and ±100 the full control effect; nearly all actives have a fitted effect of over 55% in size
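Inverse agonism was detected as reduced cAMP-driven luciferase luminescence after 24 h compound treatment. The cells were HEK293 clones expressing constitutively active human GLP-1R with the reporter. Reporter-only and GPR119 cell lines served as counterscreen controls.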
ALOX12 inh: Primary qHTS assay for inhibitors of human arachidonate 12S-lipoxygenase (ALOX12): Round 2 | purified 12hLO, xylenol orange hydroperoxide absorbance | Potency, µM (highest dose often 108 µM), inactives show at the top dose activity change, negative = inhibition, hits mostly inhibitors | hit rate 1.1% among 580,000; further: on the % scale 0 is the no-effect control and ±100 the full control effect
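Purified human 12hLO at 150 nM in 25 mM Hepes, 0.01% Triton X-100, pH 7.0, preincubated 15 min at room temperature with compound. Reaction started with 40 uM arachidonic acid, 30 min at room temperature. Hydroperoxide measured by Fe-xylenol orange, 573/405 nm absorbance ratio.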
PTHR1 agonist: qHTS for PTHR1 Agonists: Primary Screen; Parathyroid hormone/parathyroid hormone-related peptide receptor (Homo sapiens), Q03431; HEK293 GP2 PTHR1 cells, GloSensor cAMP luminescence, 1 h; Potency, µM (series often up to 115 µM), without a hit: at the top dose activation, most hits filed as activators; hit rate 0.075% among 410,000; AID 743266, 2014; further: nearly all actives have a fitted effect of over 55% in size
Target sequence (Q03431 whole entry, looked up): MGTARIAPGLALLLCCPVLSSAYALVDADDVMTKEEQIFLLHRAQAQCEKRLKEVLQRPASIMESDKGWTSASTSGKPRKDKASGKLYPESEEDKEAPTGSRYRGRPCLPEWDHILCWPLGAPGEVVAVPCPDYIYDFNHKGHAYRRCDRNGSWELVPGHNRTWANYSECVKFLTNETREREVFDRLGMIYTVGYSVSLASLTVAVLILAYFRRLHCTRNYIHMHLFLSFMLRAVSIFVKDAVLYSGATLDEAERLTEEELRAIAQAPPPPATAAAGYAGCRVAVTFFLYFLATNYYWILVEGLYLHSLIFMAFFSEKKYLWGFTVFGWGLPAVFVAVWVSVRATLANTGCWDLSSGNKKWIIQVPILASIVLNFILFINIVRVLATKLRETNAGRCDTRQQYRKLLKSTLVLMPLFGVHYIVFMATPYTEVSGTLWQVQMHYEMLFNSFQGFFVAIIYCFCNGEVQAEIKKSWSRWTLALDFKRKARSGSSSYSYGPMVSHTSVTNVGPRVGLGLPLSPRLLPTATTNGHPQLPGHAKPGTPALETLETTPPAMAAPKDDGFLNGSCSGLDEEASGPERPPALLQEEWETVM
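HEK-293-derived GP2 cells expressing PTHR1 and a GloSensor cAMP reporter, 3,000/well, plated overnight, given luciferin plus IBMX (each 0.5 mM as added) for 1 h at 37 °C, then compound for 1 h at 37 °C. Luminescence was read after 15 min at room temperature.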
* marks the source's active call; other numbers are inactive results; i = inactive; ? = inconclusive; . = no result given; [ ] = another dose, or the depositor's remark. The call rests on the fitted dose curve; in most records, active means well fitted curve in the direction sought with a large enough effect; inconclusive means small, poorly fitted or top-dose-only effect, or another doubt; inactive means no such curve, though single readings can be large; an effect the other way counts as inactive or inconclusive. Potency means the concentration at half of the fitted maximal effect.

SMILES	GRP78 ERSR act	GLS inhibitor	GLP1R ag	GLP1R inv ag	ALOX12 inh	PTHR1 agonist
C=C(C)CNC(=S)NNC(=O)CCn1c2cc(Cl)ccc2c2ccc(Cl)cc21	-2%	-3%	-12%	11µM*	?	-17%
Cc1nc2sc(C(N)=O)c(N)c2c2c1CCCC2	-4%	-23%	-6%	1.1µM*	34%	-14%
N#Cc1ccccc1COC(=O)C1(c2ccccc2)CC1	.	.	.	.	1%	.
Cc1ccc(S(=O)(=O)c2cnc(SCC(=O)Nc3ccc4c(c3)OCCO4)[nH]c2=O)cc1C	-3%	0%	-1%	6%	0%	i
CCOc1ccccc1C(=O)Nc1nonc1-c1ccc(OC(C)C)cc1	.	.	.	.	4%	.
COC(=O)CSc1nc(Cc2ccccc2)nc2ccccc12	-5%	6%	14%	-22%	6%	-44%
COc1ccc(OC)c(NC(=O)Nc2c(C)n(C)n(-c3ccccc3)c2=O)c1	-4%	16%	.	0%	-4%	10%
Cc1ccc2nc(SCC(=O)Nc3cc(C(F)(F)F)ccc3N3CCOCC3)[nH]c2c1	-10%	3%	17%	1.3µM*	-5%	-45%[57.5 µM]
Cc1cc(SCC(=O)N/N=C/c2ccc(O)cc2O)c(C)cc1Br	-4%	16%	-7%	7.9µM*	?	-16%[57.5 µM]
O=C(c1cnn2ccccc12)N(Cc1ccco1)C1CCCC1	-5%	-2%	18%	3.5µM*	25%[57.4 µM]	-20%
COc1cccc(N2CCN(C(=O)c3cnn(-c4cccc(F)c4)c3-n3cccc3)CC2)c1	.	.	.	.	-68%	.
CCc1cccc(OCCCCNCCCOC)c1	-3%	-11%	3%	?	-23%	i
Clc1ccc(CN2C3=NCCCN3c3ccccc32)cc1	-2%	-8%	-15%	?	4%	i
Cc1cc2oc(=O)cc(COC(=O)C3CCCO3)c2cc1C (configuration not stated)	.	.	.	.	25%	.
Cc1ccc(CNC(=O)[C@@]23CCCC[C@H]2N(C)C(=O)CC3)cc1	.	.	.	.	5%	.
COc1cc(C(C#N)N2CCC(c3ccccc3)=N2)ccc1O (configuration not stated)	?	10µM*	9%	22%	?	i
COc1ccc(NS(=O)(=O)c2cc(N)ccc2N2CCOCC2)cc1	-3%	33%	14%	1%	9%	i
CCC(C(=O)Nc1cccc(C(C)=O)c1)n1cnc2ccccc2c1=O (configuration not stated)	.	.	.	.	-23%	.
Cc1cccc(-n2nnnc2C2(NCc3ccccc3)CCCC2)c1	.	.	.	.	8%	.
COc1ccnc2c1c(=O)n(Cc1c(F)cccc1Cl)c(=O)n2C	-2%	?	-2%	2%	22%	i
N#Cc1ccccc1-c1ccc2ncnc(NCc3ccccc3)c2c1	-4%	.	.	.	?	.
CN(C(=O)CC1C(=O)NCCN1Cc1c(F)cccc1Cl)C1CCOCC1 (configuration not stated)	-3%	-2%	-2%	-8%	2%	i
CCOC(=O)c1sc(NC(C)C)nc1C(F)(F)F	.	.	.	.	-9%	.
COc1ccccc1CNC(=O)C1CC2Cn3c(nc4cc(Cl)c(Cl)cc43)C2N1C (configuration not stated)	2%	1%	-5%	?	11µM*	-53%
COc1cc(/C=C2\SC(c3ccccc3)=NC2=O)cc(Cl)c1O	5%	8.9µM*	-1%	-6%	8.9µM*	-10%
SMILES	GRP78 ERSR act	GLS inhibitor	GLP1R ag	GLP1R inv ag	ALOX12 inh	PTHR1 agonist
CCn1c(=O)c2ccccc2n(CC(=O)Nc2cnc3ccccc3c2)c1=O	.	.	.	.	-10%	.
C[n+]1c(/C=C/c2ccc(O)cc2)ccc2ccccc21	-1%	-3%	-4%	-17%	35µM*	-15%
Cc1cccc(COCC(Cc2ccccc2)N2CCN(C(=O)c3cccc(Cl)c3)CCC2=O)c1 (configuration not stated)	0%	5%	-1%	?	?	-22%
CCOC(=O)[C@H]1[C@H]2COc3ccc(Cl)cc3[C@@H]2N2C(=O)c3cc(F)c(F)cc3NC(=O)[C@@]12C	1%	-1%	3%	10µM*	-2%	-40%
Cc1cc(CN(C)C(=O)c2cc(COc3ccc(C)c(C)c3)on2)on1	0%	0%	1%	?	0%	-20%
CCn1c(SCC(=O)c2ccc[nH]2)nnc1-c1ccncc1	.	.	.	.	-1%	.
Cc1cc(C)c(NC(=O)CSC2=Nc3ccccc3C3=NC(CC(=O)NCc4cccs4)C(=O)N23)c(C)c1 (configuration not stated)	-6%	11µM*	.	12%	-26%	-10%
COc1ccccc1Nc1n[nH]c(=S)s1	-3%	10µM*	1%	18%	14µM*	i
COc1cc2ccccc2cc1C(=O)NC1CCC(C)CC1 (configuration not stated)	4%	-1%	?	10µM*	0%	-20%
O=C(CNC(=O)c1ccccc1Cl)NCCN1CCc2ccccc2C1	.	.	.	.	-28%	.
Cc1ccc(-n2c3nc(=O)[nH]c(=O)c-3cc3cc([N+](=O)[O-])ccc32)cc1C	5%	?	8%	10µM*	?	-36%
COc1cc2c(cc1O)CC[C@@H]1[C@@H]2CC[C@]2(C)[C@@H](O)CC[C@@H]12	-3%	29%	-1%	11µM*	.	-19%
Cc1cccc2c(C(=O)NCc3cccs3)cc(-c3cccnc3)nc12	.	.	.	.	0%	.
CNC(=S)N1N=C(c2ccc(C)cc2)CC1c1cc(OC)ccc1OC (configuration not stated)	1%	-11%	14%	10µM*	-13%	-22%
COC(=O)[C@@]12CCCN1[C@H](c1ccc(-c3ccccc3)c(OC)c1)[C@H]1C(=O)N(C)C(=O)[C@H]12	-5%	-10%	-2%	22%	13µM*	-37%
CC(=O)C1=C(O)C(=O)N(CCc2c[nH]c3ccccc23)C1c1ccc(O)cc1 (configuration not stated)	-1%	78%	-7%	4%	8.9µM*	i
Cc1onc(-c2ccc(Cl)cc2)c1-c1ccnc(SCC(=O)Nc2cc(Cl)cc(Cl)c2)n1	-2%	9%	2%	3.5µM*	104%	i
CN1CCN(C(c2cccs2)c2nnnn2Cc2ccc(F)cc2)CC1 (configuration not stated)	-2%	-4%	-1%	-16%	-16%	i
O=Cc1cc(Cl)ccc1OCCN1CCC(Cc2ccccc2)CC1	-4%	8%	12%	?	2.2µM*	-30%
CN=C1S/C(=C\c2cn(CC(=O)OC)c3ccccc23)C(=O)N1C	-1%	-2%	12%	24%	-14%	i
CCc1ccc(OCCNC(=O)c2ccccc2SCc2ccccc2)cc1	2%	7%	-2%	7.1µM*	24%	-12%
OC(COc1ccc2c(c1)OCO2)CN1CCCCC1 (configuration not stated)	-1%	-1%	-3%	19%	-2%	-19%
CCCOc1cccc(C(=O)NC(=S)Nc2ccccc2)c1	4%	11%	-1%	10%	16µM*	i
